Experimental data reported in PubChem BioAssay (NCI).
Compounds without any hit were thinned out: in the full panel of roughly 79,000, 15% have a hit. Active and inactive are the calls of the source. No stated cut-off is given here; in the data, active means growth inhibition above about 70%; inactive means the rest.

How the values were obtained:
[1] = NCI Yeast Anticancer Drug Screen. Data for the rad52 strain (AID 147);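 further: 0% = growth of vehicle-treated control cultures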; conditions: S. cerevisiae rad52 mutant growth inhibition, hits give high values
Summary of the method: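 Compounds are applied to a genetically defined yeast strain lacking normal DNA damage repair, and inhibition of growth is expressed relative to cultures given vehicle only.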

[2] = NCI Yeast Anticancer Drug Screen. Data for the wt1 strain (AID 149);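 further: 0% = growth of vehicle-treated wt1 cultures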; conditions: S. cerevisiae wt1 strain (SPY 50644) growth inhibition, hits give high values
Summary of the method: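 Compounds are added to wt1 yeast cultures. Growth is then measured. Inhibition is expressed relative to vehicle-treated controls.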

[3] = NCI Yeast Anticancer Drug Screen. Data for the rad50EPP+ strain (AID 151);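 further: 0% = growth of vehicle-treated control cultures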; conditions: S. cerevisiae rad50 mutant strain, hits give high values
Summary of the method: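 Compounds were applied to the rad50EPP+ yeast strain, which bears a defined DNA repair alteration, and growth inhibition was determined relative to vehicle-treated cultures.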

[4] = NCI Yeast Anticancer Drug Screen. Data for the rad50 strain (AID 155);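 further: 0% = growth of vehicle-only cultures of the same strain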; conditions: S. cerevisiae rad50 strain growth inhibition, hits give high values
Summary of the method: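 Inhibition values express reduced yeast growth in compound-treated cultures relative to vehicle-treated controls.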

[5] = NCI Yeast Anticancer Drug Screen. Data for the mec2-1 strain (AID 157); conditions: S. cerevisiae mec2-1 strain, hits give high values
Summary of the method: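 Strain: mec2-1 (DNA repair/cell cycle alteration). Compound exposure, then growth measured; inhibition expressed relative to vehicle.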

[6] = NCI Yeast Anticancer Drug Screen. Data for the rad14 strain (AID 159);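 further: 0% = growth of vehicle-treated control cultures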; conditions: S. cerevisiae rad14 strain growth inhibition, hits give high values
Summary of the method: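 A mutant yeast strain defective in DNA damage repair is treated with compound; inhibition of its growth is scored against untreated, vehicle-exposed cultures.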

[7] = NCI Yeast Anticancer Drug Screen. Data for the sgs1 mgt1 strain (AID 161);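 further: 0% = growth of cultures given vehicle only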; conditions: S. cerevisiae sgs1 mgt1 strain, hits give high values
Summary of the method: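 Genetically altered yeast, compound exposure, growth inhibition relative to vehicle.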

[8] = NCI Yeast Anticancer Drug Screen. Data for the CLN2oe strain (AID 163);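 further: 0% = growth of vehicle-only control cultures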; conditions: S. cerevisiae CLN2oe strain, hits give high values
Summary of the method: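 Growth of a genetically modified yeast strain is measured after compound exposure and compared with cultures given vehicle alone.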

[9] = NCI Yeast Anticancer Drug Screen. Data for the cln2 rad14 strain (AID 165);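 further: 0% = growth equal to vehicle treated cultures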; conditions: S. cerevisiae cln2 rad14 strain, hits give high values
Summary of the method: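 Compounds are applied to the cln2 rad14 yeast strain, and growth is then compared with that of vehicle-treated cultures to give inhibition.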

[10] = NCI Yeast Anticancer Drug Screen. Data for the bub3 strain (AID 167); conditions: S. cerevisiae bub3 mutant strain, hits give high values
Summary of the method: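 Steps: expose the mutant yeast strain to compound; grow alongside vehicle-treated cultures; measure growth; express inhibition against the vehicle cultures.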

[11] = NCI Yeast Anticancer Drug Screen. Data for the wt2 strain (AID 169);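 further: 0% = growth of vehicle-treated yeast cultures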; conditions: S. cerevisiae wt2 strain growth inhibition, hits give high values
Summary of the method: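 This strain belongs to a panel of yeast strains with defined genetic alterations in DNA damage repair or cell cycle control. Compounds are applied, and growth inhibition is measured against vehicle-treated cultures.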

[12] = NCI Yeast Anticancer Drug Screen. Data for the mlh1 strain (AID 171);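 further: 0% = growth of vehicle-treated control cultures of the same strain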; conditions: S. cerevisiae mlh1 strain growth inhibition, hits give high values
Summary of the method: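 Growth of the mutant yeast strain after compound exposure, expressed as inhibition relative to vehicle-only controls.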

[13] = NCI Yeast Anticancer Drug Screen. Data for the sgs1 strain (AID 173);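 further: 0% = growth of vehicle-only control cultures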; conditions: S. cerevisiae sgs1 mutant, hits give high values
Summary of the method: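 Growth of a yeast strain bearing a defined genetic alteration is measured after compound treatment. Inhibition is expressed relative to vehicle-only controls.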

[14] = NCI Yeast Anticancer Drug Screen. Data for the mlh1 rad18 strain (AID 175); conditions: S. cerevisiae mlh1 rad18 strain growth inhibition, hits give high values
Summary of the method: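 Read-out is yeast growth inhibition, calculated against vehicle-only controls. The compound was applied to a strain engineered with DNA damage repair alterations.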

[15] = NCI Yeast Anticancer Drug Screen. Data for the rad18 strain (AID 177); conditions: S. cerevisiae rad18 mutant growth inhibition, hits give high values
Summary of the method: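 Growth of the mutant yeast strain after compound exposure, normalised to vehicle-only cultures.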

[16] = at 5.0 µM (retest, dose inferred, filed as 0.5)
[17] = at 50.0 µM (retest, dose inferred, filed as 5.0)

Measured: growth inhibition

CN[C@@H]1C[C@H]2O[C@@](C)([C@@H]1OC)n1c3ccccc3c3c4c(c5c6ccccc6n2c5c31)C(=O)N[C@@H]4O
active: [10]; [17] 83% | [10]; at 50.0 µM 74.5% | [10]; at 100.0 µM 74%
inactive: [1]; at 1.2 µM 11% | [1]; at 3.7 µM 35% | [1]; at 11.0 µM 22% | [1]; at 33.0 µM 24% | [1]; at 100.0 µM 38% | [2]; at 1.2 µM -24% | [2]; at 3.7 µM 16% | [2]; at 11.0 µM 15% | [2]; at 33.0 µM 7% | [2]; at 100.0 µM 8% | [3]; at 1.2 µM -23% | [3]; at 3.7 µM -18% | [3]; at 11.0 µM -9% | [3]; at 33.0 µM -11% | [3]; at 100.0 µM 21% | [4]; at 1.2 µM -34% | [4]; at 3.7 µM -41% | [4]; [16] -17% | [4]; at 11.0 µM -23% | [4]; at 33.0 µM -33% | [4]; [17] 6% | [4]; at 50.0 µM 50.4% | [4]; at 100.0 µM 2% | [5]; at 1.2 µM -53% | [5]; at 3.7 µM -44% | [5]; [16] -9% | [5]; at 11.0 µM -36% | [5]; at 33.0 µM -9% | [5]; [17] 30% | [5]; at 50.0 µM 35% | [5]; at 100.0 µM 19% | [6]; at 1.2 µM -31% | [6]; at 3.7 µM -34% | [6]; at 11.0 µM -31% | [6]; at 33.0 µM -9% | [6]; at 100.0 µM 67% | [7]; [16] -1% | [7]; [17] 24% | [7]; at 50.0 µM 16.4% | [8]; at 1.2 µM -8% | [8]; at 3.7 µM -8% | [8]; at 11.0 µM 5% | [8]; at 33.0 µM 12% | [8]; at 100.0 µM 20% | [9]; [16] 13% | [9]; [17] 38% | [9]; at 50.0 µM 22.4% | [10]; at 1.2 µM -11% | [10]; at 3.7 µM -10% | [10]; [16] 30% | [10]; at 11.0 µM 13% | [10]; at 33.0 µM 32% | [11]; at 1.2 µM -36% | [11]; at 3.7 µM -16% | [11]; at 11.0 µM 15% | [11]; at 33.0 µM -21% | [11]; at 100.0 µM 21% | [12]; at 1.2 µM -20% | [12]; at 3.7 µM -12% | [12]; at 11.0 µM -16% | [12]; at 33.0 µM 0% | [12]; at 100.0 µM -7% | [13]; at 1.2 µM -1% | [13]; at 3.7 µM -5% | [13]; at 11.0 µM 1% | [13]; at 33.0 µM 8% | [13]; at 100.0 µM 43% | [14]; [16] 2% | [14]; [17] 31% | [14]; at 50.0 µM 25.7% | [15]; at 1.2 µM -8% | [15]; at 3.7 µM -7% | [15]; at 11.0 µM -3% | [15]; at 33.0 µM 10% | [15]; at 100.0 µM 25%
